Experimental data from PubChem BioAssay AID1159580 (chemical genetic matrix, 2015).
Several values for one entry are separate records, joined by “and”; a condition that tells them apart may be missing. Identical values can stand only once. Out of some 5,500 compounds screened, about 2,000 (36%) were called active. Not shown: some 18% with an inconclusive outcome. No stated cut-off is given here; in the data, active means normalized growth mostly below about 0.91 (no sharp cut-off); inconclusive means no clear call, values can overlap the other calls; inactive means mostly above about 0.92. The list shows a part of the results.

Test: chemical genetic growth profiling, strain panel (AID 1159580);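 further: tested at 20 µM; growth read once vehicle control cultures reached saturation at 30 °C; 1 = growth at the plate median or of vehicle wells; lower values mean less growth of the strain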
Conditions: growth OD

Measured: normalized growth

O=C(O)CCCCCCCC(=O)O
inactive: S. cerevisiae deletion strains, locus YKL009W, strain mrt4, active compounds read low 0.937 | S. cerevisiae deletion strains, locus YKL068W, active compounds read low 1.01 | S. cerevisiae deletion strains, locus YKL085W, strain MDH1 (second series), active compounds read low 1 | S. cerevisiae deletion strains, locus YKL085W, strain MDH1, active compounds read low 1 | S. cerevisiae deletion strains, locus YKL160W, strain elf1, active compounds read low 1.04 | S. cerevisiae deletion strains, locus YKL190W, strain CNB1, active compounds read low 0.992 | S. cerevisiae deletion strains, locus YKR001C, strain vps1, active compounds read low 0.981 | S. cerevisiae deletion strains, locus YKR026C, strain gcn3, active compounds read low 1.01 | S. cerevisiae deletion strains, locus YKR091W, strain srl3, active compounds read low 0.996 | S. cerevisiae deletion strains, locus YLL001W, strain dnm1, active compounds read low 1.02 | S. cerevisiae deletion strains, locus YLL026W, active compounds read low 0.995 | S. cerevisiae deletion strains, locus YLL041C, strain sdh2, active compounds read low 0.993 | S. cerevisiae deletion strains, locus YLR027C, strain aat2, active compounds read low 1.01 | S. cerevisiae deletion strains, locus YLR039C, strain RIC1, active compounds read low 0.999 | S. cerevisiae deletion strains, locus YLR058C, strain SHM2, active compounds read low 0.978 | S. cerevisiae deletion strains, locus YLR102C, strain apc9, active compounds read low 0.99 | S. cerevisiae deletion strains, locus YLR113W, strain HOG1, active compounds read low 0.966 | S. cerevisiae deletion strains, locus YLR221C, strain rsa3, active compounds read low 1.01 | S. cerevisiae deletion strains, locus YLR258W, strain gsy2, active compounds read low 1.02 | S. cerevisiae deletion strains, locus YLR262C, strain YPT6 (second series), active compounds read low 0.981 | S. cerevisiae deletion strains, locus YLR262C, strain YPT6, active compounds read low 0.949 | S. cerevisiae deletion strains, locus YLR268W, strain sec22, active compounds read low 1.01 | S. cerevisiae deletion strains, locus YLR320W, strain mms22, active compounds read low 1 | S. cerevisiae deletion strains, locus YLR330W, strain CHS5, active compounds read low 0.995 | S. cerevisiae deletion strains, locus YLR342W, strain FKS1 (second series), active compounds read low 1.03 | S. cerevisiae deletion strains, locus YLR342W, strain FKS1, active compounds read low 1.01 | S. cerevisiae deletion strains, locus YLR357W, strain rsc2, active compounds read low 1.05 | S. cerevisiae deletion strains, locus YLR370C, strain arc18, active compounds read low 1.01 | S. cerevisiae deletion strains, locus YLR371W, strain rom2, active compounds read low 0.991 | S. cerevisiae deletion strains, locus YLR384C, strain iki3, active compounds read low 0.994 | S. cerevisiae deletion strains, locus YLR418C, strain cdc73, active compounds read low 1.02 | S. cerevisiae deletion strains, locus YML016C, strain PPZ1, active compounds read low 0.991 | S. cerevisiae deletion strains, locus YML032C, strain rad52, active compounds read low 0.972 | S. cerevisiae deletion strains, locus YML120C, strain ndi1, active compounds read low 1 | S. cerevisiae deletion strains, locus YML124C, strain tub3, active compounds read low 0.991 | S. cerevisiae deletion strains, locus YMR058W, strain fet3, active compounds read low 1.01 | S. cerevisiae deletion strains, locus YMR078C, strain ctf18, active compounds read low 0.983 | S. cerevisiae deletion strains, locus YMR125W, strain sto1, active compounds read low 1.03 | S. cerevisiae deletion strains, locus YMR129W, active compounds read low 1.01 | S. cerevisiae deletion strains, locus YMR205C, strain PFK2, active compounds read low 1.02 | S. cerevisiae deletion strains, locus YMR223W, strain ubp8, active compounds read low 1 | S. cerevisiae deletion strains, locus YMR231W, strain pep5, active compounds read low 1.01 | S. cerevisiae deletion strains, locus YMR263W, strain SAP30, active compounds read low 0.984 and 1.01 | S. cerevisiae deletion strains, locus YMR307W, strain GAS1, active compounds read low 1.12 | S. cerevisiae deletion strains, locus YNL067W, strain RPL9B, active compounds read low 0.996 | S. cerevisiae deletion strains, locus YNL071W, strain lat1, active compounds read low 1 | S. cerevisiae deletion strains, locus YNL128W, strain TEP1, active compounds read low 0.976 | S. cerevisiae deletion strains, locus YNL153C, strain GIM3, active compounds read low 0.986 and 1.02 | S. cerevisiae deletion strains, locus YNL175C, strain NOP13, active compounds read low 1.01 | S. cerevisiae deletion strains, locus YNL183C, strain NPR1, active compounds read low 0.945 | S. cerevisiae deletion strains, locus YNL197C, strain WHI3, active compounds read low 1.01 | S. cerevisiae deletion strains, locus YNL209W, strain ssb2, active compounds read low 1 | S. cerevisiae deletion strains, locus YNL224C, strain SQS1, active compounds read low 1 | S. cerevisiae deletion strains, locus YNL233W, strain BNI4, active compounds read low 0.994 | S. cerevisiae deletion strains, locus YNL248C, strain rpa49, active compounds read low 1.04 | S. cerevisiae deletion strains, locus YNL250W, strain rad50, active compounds read low 0.988 | S. cerevisiae deletion strains, locus YNL271C, strain bni1, active compounds read low 0.992 | S. cerevisiae deletion strains, locus YNL298W, strain CLA4, active compounds read low 0.926 | S. cerevisiae deletion strains, locus YNL307C, strain MCK1, active compounds read low 0.992 | S. cerevisiae deletion strains, locus YNL322C, strain KRE1 (second series), active compounds read low 1.04 | S. cerevisiae deletion strains, locus YNL322C, strain KRE1, active compounds read low 0.992 | S. cerevisiae deletion strains, locus YNR049C, strain mso1, active compounds read low 1.01 | S. cerevisiae deletion strains, locus YNR052C, strain pop2, active compounds read low 0.974 | S. cerevisiae deletion strains, locus YOL006C, strain TOP1, active compounds read low 1.02 | S. cerevisiae deletion strains, locus YOL012C, strain htz1 0.954 | S. cerevisiae deletion strains, locus YOL147C, strain pex11, active compounds read low 1 | S. cerevisiae deletion strains, locus YOR001W, strain rrp6, active compounds read low 1 | S. cerevisiae deletion strains, locus YOR061W, strain CKA2, active compounds read low 0.973 | S. cerevisiae deletion strains, locus YOR069W, strain VPS5, active compounds read low 0.998 | S. cerevisiae deletion strains, locus YOR070C, strain gyp1, active compounds read low 1.02 | S. cerevisiae deletion strains, locus YOR080W, strain dia2, active compounds read low 1.01 | S. cerevisiae deletion strains, locus YOR083W, strain WHI5 (second series), active compounds read low 1.02 | S. cerevisiae deletion strains, locus YOR083W, strain WHI5, active compounds read low 1 | S. cerevisiae deletion strains, locus YOR106W, strain vam3, active compounds read low 1.03 | S. cerevisiae deletion strains, locus YOR136W, strain idh2, active compounds read low 0.962 | S. cerevisiae deletion strains, locus YOR144C, strain elg1, active compounds read low 0.993 | S. cerevisiae deletion strains, locus YOR184W, strain ser1, active compounds read low 0.988 | S. cerevisiae deletion strains, locus YOR231W, strain MKK1, active compounds read low 0.973 | S. cerevisiae deletion strains, locus YOR265W, strain rbl2, active compounds read low 1.01 | S. cerevisiae deletion strains, locus YOR270C, strain vph1, active compounds read low 1.1 | S. cerevisiae deletion strains, locus YOR290C, strain snf2, active compounds read low 1.04 | S. cerevisiae deletion strains, locus YOR316C, strain cot1, active compounds read low 0.985 | S. cerevisiae deletion strains, locus YPL051W, strain arl3, active compounds read low 1.02 | S. cerevisiae deletion strains, locus YPL055C, strain LGE1, active compounds read low 0.957 | S. cerevisiae deletion strains, locus YPL078C, strain atp4, active compounds read low 1.03 | S. cerevisiae deletion strains, locus YPL106C, strain sse1, active compounds read low 0.996 | S. cerevisiae deletion strains, locus YPL240C, strain hsp82, active compounds read low 1.01 | S. cerevisiae deletion strains, locus YPL241C, strain CIN2, active compounds read low 0.997 and 1.01 | S. cerevisiae deletion strains, locus YPL256C, strain CLN2, active compounds read low 0.988 | S. cerevisiae deletion strains, locus YPR119W, strain clb2, active compounds read low 0.987 | S. cerevisiae deletion strains, locus YPR141C, strain kar3, active compounds read low 1 | S. cerevisiae deletion strains, locus YPR163C, strain tif3, active compounds read low 0.987 | S. cerevisiae deletion strains, locus YPR167C, strain met16, active compounds read low 0.99 | S. cerevisiae deletion strains, strain wtn01, active compounds read low 0.983 | S. cerevisiae strains, strain wild type, active compounds read low 0.999
